Measurements published in PubChem BioAssay (NCI).
Where “and” joins values, the source holds several entries; their conditions need not be identical. Equal entries are not always repeated. About 79,000 compounds went through this panel and 15% of them were active in at least one assay; those are over-represented in the sample as a whole. Calls of active or inactive are those of the source. Rule as the data show it: active = growth inhibition above about 70%; inactive = the rest.

What was measured:
[1] = NCI Yeast Anticancer Drug Screen. Data for the rad50 strain (AID 155);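 also: 0% = growth of vehicle-only cultures of the same strain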; conditions: S. cerevisiae rad50 strain growth inhibition, hits give high values; at 50.0 µM unless noted
Procedure, shortened: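 Vehicle-treated cultures provide the reference for the growth inhibition reported for compound-exposed, repair-deficient yeast.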

[2] = NCI Yeast Anticancer Drug Screen. Data for the mec2-1 strain (AID 157); conditions: S. cerevisiae mec2-1 strain, hits give high values; at 50.0 µM unless noted
Procedure, shortened: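 Strain: mec2-1 (DNA repair/cell cycle alteration). Compound exposure, then growth measured; inhibition expressed relative to vehicle.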

[3] = NCI Yeast Anticancer Drug Screen. Data for the sgs1 mgt1 strain (AID 161);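 also: 0% = growth of cultures given vehicle only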; conditions: S. cerevisiae sgs1 mgt1 strain, hits give high values; at 50.0 µM unless noted
Procedure, shortened: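 Genetically altered yeast, compound exposure, growth inhibition relative to vehicle.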

[4] = NCI Yeast Anticancer Drug Screen. Data for the cln2 rad14 strain (AID 165);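 also: 0% = growth equal to vehicle treated cultures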; conditions: S. cerevisiae cln2 rad14 strain, hits give high values; at 50.0 µM unless noted
Procedure, shortened: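 Compounds are applied to the cln2 rad14 yeast strain, and growth is then compared with that of vehicle-treated cultures to give inhibition.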

[5] = NCI Yeast Anticancer Drug Screen. Data for the bub3 strain (AID 167); conditions: S. cerevisiae bub3 mutant strain, hits give high values; at 50.0 µM unless noted
Procedure, shortened: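 Mutant yeast screening strain plus compound; vehicle-treated cultures serve as the 0% inhibition reference.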

[6] = NCI Yeast Anticancer Drug Screen. Data for the mlh1 rad18 strain (AID 175); conditions: S. cerevisiae mlh1 rad18 strain growth inhibition, hits give high values; at 50.0 µM unless noted
Procedure, shortened: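 Read-out is yeast growth inhibition, calculated against vehicle-only controls. The compound was applied to a strain engineered with DNA damage repair alterations.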

Measured: growth inhibition

Cc1ccccc1OC(=O)Oc1ccccc1C
inactive: [1] 8.7% | [2] -2.6% | [3] 4.8% | [4] 1% | [5] 21.1% | [6] 21.9%

Cc1ccnc(NS(=O)(=O)c2ccc(N=[N+]=[N-])cc2)n1
inactive: [1] -3.2% | [2] -6% | [3] 1.9% | [4] -7.4% | [5] -17.6% | [6] -14%

Cc1ccc([N+](=O)[O-])cc1NC(=O)N(Cc1ccccc1)Cc1ccccc1
inactive: [1] 8.7% | [2] 1.5% | [3] 10.8% | [4] 9.4% | [5] 17.3% | [6] -0.05%

C=C(c1ccccc1)C1ON(C)CCc2cc(OC)c(OC)cc21 (stereo not given)
inactive: [1] 3.65% | [2] 15.4% | [3] 14.3% | [4] 5.85% | [5] 33.6% | [6] 5.45%

c1ccc(CCCNc2nnnc3ccccc23)cc1
inactive: [1] -9.3% | [2] -36.1% | [3] -10.8% | [4] -19.2% | [5] -57.2% | [6] -4.4%

CCOC(=O)[C@H]1Nc2c(cccc2[N+](=O)[O-])C2c3ccccc3CC21 (stereo not given in full)
inactive: [1] 48.5% | [2] 1.55% | [3] 8.6% | [4] 25.3% | [5] 9.5% | [6] 13.6%

COc1ccc(-n2c(N)c(C#N)[nH]c2=O)cc1
inactive: [1] -8.7% | [2] -36.1% | [3] -14% | [4] -11.8% | [5] 6.05% | [6] -21.3%

O=c1oc(-c2ccccc2CCl)nc2ccccc12
inactive: [1] 0.95% | [2] -17.1% | [3] 15.8% | [4] 15.3% | [5] -13.8% | [6] -5.9%

COc1cccc(C(c2ccccc2)C(CC(=O)O)CC(=O)O)c1 (stereo not given)
inactive: [1] 8.8% | [2] 8.6% | [3] -12.8% | [4] 4% | [5] -2.1% | [6] -16.5%

CCOC(=O)C(CC(C)C)NC(=O)c1c2nc3c(C(=O)NC(CC(C)C)C(=O)OCC)cc(NC(C)=O)c(C)c3oc-2c(C)c(=O)c1N (stereo not given)
inactive: [1] 8.4% | [2] 34.5% | [3] 34.6% | [4] -4.95% | [5] -6.5% | [6] 48.8%

O=C1CC2(C(=O)O)CC3CC2C(O1)C3I (stereo not given)
inactive: [1] 13.7% | [2] 10.6% | [3] 24.1% | [4] 13.1% | [5] 14.5% | [6] 21.2%

O=c1cc2ccccc2nn1-c1ccccc1Cl
inactive: [1] 26.1% | [2] 6.4% | [3] 37.6% | [4] 36.5% | [5] 25.3% | [6] 34.5%

CCSC(SCC)C(NC(C)=O)C(O)C(O)C(O)CO (stereo not given)
inactive: [1] 28.7% | [2] 3.45% | [3] 3.7% | [4] 12.7% | [5] 15.2% | [6] 21.4%

CN1CC2=C(NC(=S)NC2c2ccc(Cl)cc2)/C(=C/c2ccc(Cl)cc2)C1 (stereo not given)
inactive: [1] -7.95% | [2] 4.45% | [3] 7.45% | [4] 14.4% | [5] 29.2% | [6] 4.15%

O=C(NCCO)c1c(O)c2ccccc2[nH]c1=O
inactive: [1] 2.8% | [2] 0.2% | [3] -6.05% | [4] 12.9% | [5] 6.55% | [6] 2.9%

O=NC1C(Br)C2CC1C1C(Br)C(Br)CC21 (stereo not given)
inactive: [1] 4.45% | [2] 5.95% | [3] 13.3% | [4] 0.15% | [5] -1.2% | [6] 6.7%

CCOC(=O)c1ccc(N/C(C)=C/C(=O)OC)cc1
inactive: [1] 3.45% | [2] -8.4% | [3] 11.2% | [4] -20.7% | [5] 1.95% | [6] 3.55%

C/C(=C\C(=O)c1ccc(Sc2ccccc2)cc1)c1ccc(Sc2ccccc2)cc1
inactive: [1] 25.1% | [2] -4.85% | [3] 6.15% | [4] -17.6% | [5] 24.1% | [6] 21.2%

COc1ccccc1/C=C1\C(=O)N(C(=O)c2ccc(NC(C)=O)cc2)N=C1C
inactive: [1] 1.6% | [2] -27.1% | [3] -34.8% | [4] -3.2% | [5] -23.9% | [6] -26.1%

O=C(Nc1ccccn1)c1ccccc1Cl
inactive: [1] 1.1% | [2] 3.1% | [3] -9.5% | [4] 4.2% | [5] -5.9% | [6] 19.3%

OCC1=CC(O)C2C=COC(OC3OC(CO)C(O)C(O)C3O)C12 (stereo not given)
inactive: [1] -15.9% | [2] -24.6% | [3] -19.1% | [4] -6.45% | [5] -32% | [6] -31.1%

NC(=S)Nc1nnc(-c2ccc(-c3nnc(NC(N)=S)o3)cc2)o1
inactive: [1] 18.4% | [2] 6.65% | [3] -21.2% | [4] 5.35% | [5] 2.05% | [6] -8.05%

CCN(CC)CC(C)O (stereo not given)
inactive: [1] 39.7% | [2] 13.2% | [3] 21% | [4] -26.9% | [5] -9.45% | [6] 30.6%

Cn1c(=S)[nH]c2c(Cl)cc(Cl)cc2c1=O
inactive: [1] -40.4% | [2] -30.6% | [3] -7.1% | [4] -13.9% | [5] -27.7% | [6] -51.9%

O=C1c2ccccc2C(=O)N1c1ccc(Cc2ccc(N3C(=O)c4ccccc4C3=O)cc2)cc1
inactive: [1] -11.7% | [2] 10.1% | [3] -2.6% | [4] 42.9% | [5] -0.2% | [6] 14.7%

CCCCCC(=O)OCCSCCOC(=O)CCCCC
inactive: [1] 4.55% | [2] 1.3% | [3] -5.85% | [4] -39.1% | [5] 10.8% | [6] 0.2%

COc1ccc(C2OC3=C(Nc4ccccc4N3)C2=O)cc1 (stereo not given)
inactive: [1] 19.5% | [2] 5.8% | [3] 27.4% | [4] 14.1% | [5] -14.3% | [6] 46.2%

CCOC(=O)N1CCN(C(=O)CC(C)=O)CC1
inactive: [1] 2.35% | [2] -32.5% | [3] -0.15% | [4] 19.1% | [5] 4.45% | [6] 16.6%

CC(=O)Nc1ccc(NC(=O)NCCCCCCNC(=O)Nc2ccc(NC(C)=O)cc2)cc1
inactive: [1] -1.5% | [2] 2.7% | [3] -21.6% | [4] -20.6% | [5] -1.7% | [6] 5.5%

Clc1ccc(-c2c(C3=NCCCN3)nnn2-c2ccc(Cl)cc2)cc1
inactive: [1] -16.6% | [2] -17.9% | [3] -10.9% | [4] 11.7% | [5] -3.6% | [6] -25.7%

O=C(O)CCCCC1CCCCC1
inactive: [1] 53.1% | [2] 17.1% | [3] 38.8% | [4] 17.1% | [5] 33.6% | [6] 43.1%

CC1(C)OC2OC3C(O)C(=O)OC3C2O1 (stereo not given)
inactive: [1] -36.8% | [2] -16.9% | [3] -19.2% | [4] -20% | [5] -2.6% | [6] -7.1%

CCOC(=O)N1C(=O)C2C3C=CC(C2C1=O)C1C2C(=O)N(C(=O)OCC)C(=O)C2C31 (stereo not given)
inactive: [1] 1.4% | [2] -3.15% | [3] -37.4% | [4] -0.55% | [5] -19.9% | [6] -37.6%

CC(=O)Nc1cccc(N=Cc2ccc(N(CCOS(C)(=O)=O)CCOS(C)(=O)=O)cc2C)c1
inactive: [3] 40.4% | [4] 22.9% | [5] 13.8%
active: [1] 73.8% | [2] 70.5% | [6] 93.2%

NC(CSS(=O)(=O)O)=NCCCOCc1ccccc1
inactive: [1] 15.4% | [2] 7% | [3] 12.3% | [4] 10% | [5] 18.6% | [6] -7.2%

Cc1ccc(N(C)S(=O)(=O)c2ccccc2[N+](=O)[O-])cc1
inactive: [1] 19.1% | [2] -17.6% | [3] 28.3% | [4] 12.1% | [5] 14.1% | [6] 19.6%

CC(=O)NCC(=O)c1ccc([N+](=O)[O-])cc1
inactive: [1] 16.6% and -14.7% | [2] -16.3% and -24.1% | [3] 13% and -0.95% | [4] -0.2% and 6.65% | [5] -6.95% and -17.6% | [6] 29.8% and -1.7%

CCN(CC)C(=S)Oc1ccc(OC(=S)N(CC)CC)cc1
inactive: [1] 30.6% | [2] 7.1% | [3] -0.95% | [4] -6.75% | [5] -2.85% | [6] -7.35%

O=C(O)Nc1ccc(I)cc1
inactive: [1] -9.2% | [2] -10.2% | [3] 1.15% | [4] -25.9% | [5] -4.1% | [6] -12.4%

CCC(=O)COc1ccc(NC(NC(=O)C(C(F)(F)F)C(F)(F)F)(C(F)(F)F)C(F)(F)F)cc1
inactive: [1] 16.2% | [2] -24.8% | [3] 6.5% | [4] 29.2% | [5] -3.3% | [6] -16%
